Measured values taken from PubChem BioAssay AID1345085 (National Center for Advancing Translational Sciences (NCATS), 2018).
Records with an inconclusive call do not appear. The source made the active and inactive calls. Calls come from the whole dose curve; as a rule, active = well fitted cell-killing curve with a large enough effect; inconclusive = small, poorly fitted or top-dose-only effect, or effect the other way; inactive = no such curve, though single readings can be large or run the other way.

System: CAOV3
Experiment: Confirmatory qHTS for gynecologic anti-cancer compounds from libraries of approved drugs and bioactive compounds; note: nearly all actives have a fitted effect of over 55% in size
Details: gynecologic cancer cell panel viability, ATPlite luminescence, 48 h; series mostly up to 57.6 µM
In short: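 Cells (1,000/well) plated 16 h, then exposed 48 h at 37 °C to 11 concentrations (1:3) from 57.5 uM to 0.977 nM. Viability by ATPlite luminescence after 15 min; IC50 derived, with HEK 293T used for selectivity index.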
Potency is the fitted concentration of half-maximal effect.

SMILES | Potency
OC[C@H]1O[C@@H](n2cnc3c(=S)nc[nH]c32)[C@H](O)[C@@H]1O | 1.37 µM (active)
CC(Oc1ccc2[nH]nc(/C=C/c3cnn(CCO)c3)c2c1)c1c(Cl)cncc1Cl (stereo not drawn) | 2.73 µM (active)
NCCOc1cc(C(=O)Nc2cc(OCCN)c3ccccc3n2)nc(C(=O)Nc2cc(OCCN)c3ccccc3n2)c1 | inactive
CC(C)Oc1ccc(C(=O)NC(CNC(=O)CN(C)C)Cc2ccc(-c3cn4cccc(C(C)O)c4n3)cc2)cc1Cl (stereo not drawn) | inactive
Cc1cc(C2CCCCC2)n(O)c(=O)c1 | 12.5 µM (active)
CCN(CC)CCOc1ccc(/C(=C(\Cl)c2ccccc2)c2ccccc2)cc1 | 100 µM (active)
CN(C)CC/C=C1\c2ccccc2COc2ccccc21 | inactive
CN1C(=O)C(Cc2c[nH]c3ccccc23)NC1=S (stereo not drawn) | inactive
CC(C)[C@@H](CS(=O)(=O)C(C)C)N1C(=O)[C@@](C)(CC(=O)O)C[C@H](c2cccc(Cl)c2)[C@H]1c1ccc(Cl)cc1 | inactive
O=C(/C=C/c1cccc(S(=O)(=O)Nc2ccccc2)c1)NO | 10.6 µM (active)
CCCC(=O)O[C@]1(C(=O)CCl)[C@@H](C)C[C@H]2[C@@H]3CCC4=CC(=O)C=C[C@]4(C)[C@@]3(F)C(=O)C[C@@]21C | inactive
CC(C)n1nc(-c2cc3cc(O)ccc3[nH]2)c2c(N)ncnc21 | 19.3 µM (active)
CC(C)C[C@H](NC(=O)[C@H](CCc1ccccc1)NC(=O)CN1CCOCC1)C(=O)N[C@@H](Cc1ccccc1)C(=O)N[C@@H](CC(C)C)C(=O)[C@@]1(C)CO1 | 3.06 µM (active)
CN(C)CCC(CSc1ccccc1)Nc1ccc(S(=O)(=O)NC(=O)c2ccc(N3CCN(Cc4ccccc4-c4ccc(Cl)cc4)CC3)cc2)cc1[N+](=O)[O-] (stereo not drawn) | 9.68 µM (active)
Cc1ccc(C(=O)N(CCCN)C(c2nc3cc(Cl)ccc3c(=O)n2Cc2ccccc2)C(C)C)cc1 (stereo not drawn) | 17.2 µM (active)
CCS(=O)(=O)N1CCN(c2ccc(Nc3ncc(C(N)=O)c(NC4CC4)n3)cc2)CC1 | 6.85 µM (active)
CC(=O)Nc1cccc(-n2c(=O)n(C3CC3)c(=O)c3c(Nc4ccc(I)cc4F)n(C)c(=O)c(C)c32)c1 | inactive
CC[C@@]1(O)C(=O)OCc2c1cc1n(c2=O)Cc2cc3cc(O)ccc3nc2-1 | 0.109 µM (active)
Cc1cc(Nc2nc(N[C@@H](C)c3ccc(F)cc3)c(C#N)cc2F)n[nH]1 | 17.2 µM (active)
C#C[C@]1(O)CC[C@H]2[C@@H]3CCC4=CC(=O)CC[C@@H]4[C@H]3CC[C@@]21CC | inactive
COc1c(C)c2c(c(O)c1C/C=C(\C)CCC(=O)OCCN1CCOCC1)C(=O)OC2 | inactive
Cc1nc(Nc2n[nH]c3c2CN(C(=O)NC(CN(C)C)c2ccccc2)C3(C)C)c2sccc2n1 (stereo not drawn) | 0.306 µM (active)
COc1cc(C(=O)N2CCC(N3CCN(C)CC3)CC2)ccc1Nc1ncc2c(n1)N(C)c1ccccc1C(=O)N2C | 10.9 µM (active)

SMILES | Potency
Cc1ccc(C(=O)Nc2ccc(Oc3cc4cnn(C)c4cc3-c3cn[nH]c3)c(F)c2)c(=O)n1-c1ccc(F)cc1 | 6.85 µM (active)
COc1cc(-c2nn(C3CCC(N4CCN(C(C)=O)CC4)CC3)c3ncnc(N)c23)ccc1NC(=O)c1cc2ccccc2n1C (stereo not drawn) | 30.6 µM (active)
CC(=O)OC12COC1CC(O)C1(C)C(=O)C(O)C3=C(C)C(OC(=O)C(O)C(NC(=O)OC(C)(C)C)c4ccccc4)CC(O)(C(OC(=O)c4ccccc4)C21)C3(C)C (stereo not drawn) | inactive
Cc1ccc(C(=O)Nc2ccc(CN3CCN(C)CC3)c(C(F)(F)F)c2)cc1C#Cc1cnc2cccnn12 | 19.3 µM (active)
C[C@@H](Oc1cc(-c2cnn(C3CCNCC3)c2)cnc1N)c1c(Cl)ccc(F)c1Cl | 17.2 µM (active)
CCOc1ccc(Nc2nc(-c3c(C)nc4ccccn34)cs2)cc1 | inactive
FC(F)(F)c1ccc(/C=C/c2nc(COc3ccc(CCCCn4ccnn4)cc3)co2)cc1 | inactive
C1CCC(C(CC2CCCCN2)C2CCCCC2)CC1 (stereo not drawn) | 24.3 µM (active)
CNc1nc(Nc2ccc(C(=O)N3CCOCC3)cc2OC)ncc1Cl | inactive
COc1ccc(CCC(=O)c2c(O)cc(O[C@@H]3O[C@H](CO)[C@@H](O)[C@H](O)[C@H]3O[C@@H]3O[C@@H](C)[C@H](O)[C@@H](O)[C@H]3O)cc2O)cc1O | inactive
O=C1N(c2ccccc2)c2ccccc2C1(Cc1ccncc1)Cc1ccncc1 | inactive
O=C1c2c(O)ccc(O)c2C(=O)c2c(NCCNCCO)ccc(NCCNCCO)c21 | 3.85 µM (active)
Cc1cc(Nc2cc(N3CCN(C)CC3)nc(Sc3ccc(NC(=O)C4CC4)cc3)n2)n[nH]1 | inactive
NS(=O)(=O)OC[C@@H]1C[C@@H](n2ccc3c(N[C@H]4CCc5ccccc54)ncnc32)C[C@@H]1O | 3.06 µM (active)
Cc1ccc(C(=O)Nc2cccc(C(F)(F)F)c2)cc1-c1ccc2nc(NCCN3CCOCC3)ncc2c1 | 24.3 µM (active)
Cc1cc(Nc2nc(N[C@@H](C)c3ncc(F)cn3)ncc2Cl)n[nH]1 | 7.69 µM (active)
CNC1CCC(N(Cc2cccc(-c3ccncc3)c2)C(=O)c2sc3ccccc3c2Cl)CC1 (stereo not drawn) | 27.3 µM (active)
COC(C(=O)N1Cc2[nH]nc(NC(=O)c3ccc(N4CCN(C)CC4)cc3)c2C1)c1ccccc1 (stereo not drawn) | 1.53 µM (active)
COc1ccc(OC)c(-c2nnc3ccc(-c4ccc(OC)c(O[C@@H]5CCOC5)c4)nn23)c1 | 8.63 µM (active)
COc1c(C)c2c(c(O)c1C/C=C(\C)CCC(=O)O)C(=O)OC2 | inactive
COc1cc2c(Oc3ccc(-c4cnc(Nc5ccc(F)cc5)n(C)c4=O)cc3F)ccnc2cc1OCCCN1CCOCC1 | 19.3 µM (active)
CNC(=O)c1ccccc1Sc1ccc2c(/C=C/c3ccccn3)n[nH]c2c1 | 6.85 µM (active)
COc1cc2c(NC3CCN(C(C)C)CC3)nc(C3CCCCC3)nc2cc1OCCCN1CCCC1 | 8.63 µM (active)

SMILES | Potency
NC(=O)Nc1cc(-c2cccc(F)c2)sc1C(=O)NC1CCCNC1 (stereo not drawn) | 1.22 µM (active)
COC(C)(C)CCn1nc(Nc2c(C)cccc2C)c2cnc(Nc3ccc(OCCN4CCCC4)c(F)c3)nc21 | 21.7 µM (active)
COc1ccc2cc3[n+](cc2c1OC)CCc1cc2c(cc1-3)OCO2 | inactive
CCN1CCN(Cc2ccc(-c3cc4c(NC(C)c5ccccc5)ncnc4[nH]3)cc2)CC1 (stereo not drawn) | 27.3 µM (active)
O=C(NOC[C@H](O)CO)c1ccc(F)c(F)c1Nc1ccc(I)cc1F | inactive
CCCCN(CCCC)C(=O)CN1C[C@H](c2ccc3c(c2)OCO3)[C@@H](C(=O)O)[C@@H]1c1ccc(OC)cc1 | inactive
COc1cc2c(c(OC)c1OC)-c1ccc(OC)c(=O)cc1[C@@H](NC(C)=O)CC2 | inactive
Nc1ncnc2c1ncn2[C@@H]1O[C@H](CO)C[C@H]1O | inactive
Cc1ccc(C(N)=O)cc1Nc1nccc(-c2cn(C(C)C)c3cnccc23)n1 | 17.2 µM (active)
N#CC1(c2cccc(C(=O)Nc3cc(Oc4ccc5nc(NC(=O)C6CC6)sc5n4)ccc3F)c2Cl)CC1 | inactive
COc1cccc2c1C(=O)c1c(O)c3c(c(O)c1C2=O)C[C@@](O)(C(=O)CO)C[C@@H]3O[C@H]1C[C@H](N)[C@H](O[C@@H]2CCCCO2)[C@H](C)O1 | 9.68 µM (active)
Cc1cnc(Nc2ccc(OCCN3CCCC3)cc2)nc1Nc1cccc(S(=O)(=O)NC(C)(C)C)c1 | 7.69 µM (active)
Cn1c(=O)c(-c2c(Cl)cccc2Cl)cc2cnc(Nc3cccc(C(=O)O)c3)nc21 | 2.73 µM (active)
C[C@]12CCC(=O)C=C1CC[C@@H]1[C@@H]2[C@@H](O)C[C@@]2(C)[C@H]1CC[C@]2(O)C(=O)CO | inactive
CO[C@@]12[C@H](COC(N)=O)C3=C(C(=O)C(C)=C(N)C3=O)N1C[C@@H]1N[C@@H]12 | inactive
CC(=O)c1cnc2ccc(-c3cc(Cl)c(O)c(Cl)c3)nc2c1NC1CCC(CN(C)C)CC1 (stereo not drawn) | 0.157 µM (active)
CN1CCN(Cc2ccc(NC(=O)Nc3ccc(Oc4cc(NC(=O)C5CC5)ncn4)cc3)cc2C(F)(F)F)CC1 | 13.7 µM (active)
CCCCN(CCCC)CC(O)c1cc(Cl)cc2c1-c1ccc(Cl)cc1/C2=C/c1ccc(Cl)cc1 (stereo not drawn) | inactive
CCc1nc(C(N)=O)c(Nc2ccc(N3CCC(N4CCN(C)CC4)CC3)c(OC)c2)nc1NC1CCOCC1 | 6.72 µM (active)
C[C@]12CCC(=O)C=C1[C@@H]1C[C@@H]1[C@H]1[C@@H]3[C@@H]4C[C@@H]4[C@@]4(CCC(=O)O4)[C@@]3(C)CC[C@@H]12 | inactive
CC(C)C[C@H](NC(=O)[C@H](Cc1ccccc1)NC(=O)c1cnccn1)B(O)O | 0.0769 µM (active)
CN(C)/N=N/c1nc[nH]c1C(N)=O | inactive
